Shiga inhibitor: A qHTS for Small Molecule Inhibitors of Shiga Toxin; 290,000 tested, 9.2% active; inhibition, % at 38.7 µM; Vero cells, Shiga toxin protein synthesis inhibition reporter; in the data active = inhibition mostly above about 28%, no sharp cut-off; inactive = mostly below about 43%; note: 0% is about no effect
Pf growth 48h: Primary qHTS for delayed death inhibitors of the malarial parasite plastid, 48 hour incubation; AID 504832, 2011; P. falciparum luciferase growth in erythrocytes, 48 h; 310,000 tested, 5.9% active; Potency, µM (doses to about 28.7 µM), for the others: top-dose activity change, negative = inhibition, usual class: inhibitors; note: potency is the fitted concentration of half-maximal effect; % is set by controls: 0 for no effect and ±100 for the full control effect
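Erythrocytes infected with P. falciparum carrying an integrated firefly luciferase reporter (2% hematocrit, 0.1% parasitemia final) were exposed to compounds in RPMI 1640 with 0.5% Albumax at 37 C, 5% CO2. Growth inhibition was scored as reduced luminescence.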
Pf growth 96h: Primary qHTS for delayed death inhibitors of the malarial parasite plastid, 96 hour incubation | P. falciparum luciferase reporter growth, 96 h | Potency, µM (doses to about 28.7 µM), for the others: top-dose activity change, negative = inhibition, usual class: inhibitors | 320,000 tested, 6.9% active | AID 504834, 2011; note: potency is the fitted concentration of half-maximal effect; % is set by controls: 0 for no effect and ±100 for the full control effect
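Cell-based qHTS: luciferase-tagged P. falciparum in erythrocytes (2% hematocrit, 0.05% parasitemia final) incubated with compounds for 96 hours, 37 C, 5% CO2; luciferase detection reagent then added and luminescence measured.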
Cycloheximide cs: Cycloheximide Counterscreen for Small Molecule Inhibitors of Shiga Toxin | AID 2314, 2010 | max response, % | 300,000 tested, 12% active | cell reporter, cycloheximide protein synthesis inhibition counterscreen; in the data active = max response mostly above about 13%, no sharp cut-off; inactive = mostly below about 14%; note: read at 38.3 µM for the half of the compounds with a filed dose; 0% is about no effect
Sm TGR inh: qHTS Assay for the Inhibitors of Schistosoma Mansoni Peroxiredoxins; AID 485364, 2010; purified TGR, DTNB reduction, TNB absorbance 405 nm; 360,000 tested, 3% active; Potency, µM (series often up to 114 µM), without a hit: at the highest dose activity change, negative = inhibition, usual class: inhibitors; note: potency is the fitted concentration of half-maximal effect; % is set by controls: 0 for no effect and ±100 for the full control effect; nearly all actives have a fitted effect of over 60% in size
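Kinetic colorimetric format: TGR-catalysed, NADPH-driven DTNB reduction monitored via TNB absorbance. Enzyme dispensed at 20 nM; compound exposure 15 min at room temperature before reaction start.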
NS1 function inh: qHTS Assay for Inhibitors of Influenza NS1 Protein Function; Potency, µM (titrated, usually from 46.1 µM), inactives show at the highest dose activity, positive = more growth; 270,000 tested, 0.4% active; AID 2326, 2010; calls by dose curve; note: potency is the fitted concentration of half-maximal effect; actives are rising curves; nearly all actives have a fitted effect of over 50% in size
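Read-out: OD600 growth recovery of NS1-expressing budding yeast. Cells grown overnight at 30C in -URA glucose medium, washed, resuspended and diluted 1:100 in 2% galactose assay medium, pH 6.0. Same strain lacking NS1 served as positive control.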
An asterisk follows results filed as active; ? = inconclusive; nt = no result given. A selection: hits, their analogues and other compounds. The true share with any hit is near 21%. Unless noted, calls come from the whole dose curve; as a rule, active = well fitted curve in the direction sought with a large enough effect; inconclusive = small, poorly fitted or top-dose-only effect, or another doubt; inactive = no such curve, though single readings can be large; an effect the other way counts as inactive or inconclusive.

SMILES	Shiga inhibitor	Pf growth 48h	Pf growth 96h	Cycloheximide cs	Sm TGR inh	NS1 function inh
Cn1ccnc1SCC(=O)Nc1cccc2ccccc12	25	13%	nt	39*	4%	-3%
CC1=C(C(N)=O)C(c2ccc(C)o2)C(C(N)=O)=C(C)N1	13	18%	21%	-3	45µM*	-8%
c1ccc(-c2nc3ccccc3nc2N2CCOCC2)cc1	-4	4%	nt	-2	0%	3%
Cn1cc(CN2CCC[C@H]2CO)c(-c2cccc(Cl)c2)n1	-10	-1%	?	27*	14%	-2%
COc1cc(OC)c2cc(C(=O)N/N=C/c3ccccc3O)[nH]c2c1	5	nt	4.7µM*	-1	32%	1%
CCN1CCOC(=O)C1CC(=O)Nc1cc(C)ccc1OC (stereo unspecified)	nt	nt	nt	nt	18µM*	nt
CCOc1ccc(CCNC(=O)Cn2nnc(-c3ccccc3)n2)cc1OCC	nt	nt	nt	nt	3%	nt
Cc1cc(-c2ccc([N+](=O)[O-])cc2)nc2ccccc12	62*	48%	118%	46*	6%	nt
COc1ccc(NC(=O)C2CCN(C(=O)[C@@H]3Cc4ccccc4CN3)CC2)cc1	13	19%	6%	33*	-9%	9%
COc1ccccc1/C=N\NC(=O)c1c(C)nc2ccc(Cl)cn12	2	32%	24%	-3	-2%	4%
COc1ccc2c(c1)c(C(=O)N/N=C/c1ccc(OC)c(OC)c1)c(C)n2C	-6	-11%	15µM*	-2	0%	9%
COc1ccc(-c2cc(C(F)(F)F)nc(SCCC(=O)Nc3cccc(O)c3)n2)cc1	nt	nt	nt	nt	-1%	nt
CCOC(=O)c1cccc(NC(=O)CCc2c(C)nc3c4cccnc4nn3c2C)c1	nt	nt	nt	nt	5%	nt
COc1ccc(-n2c(CCc3ccccc3)nnc2SCC(=O)NCc2ccccc2)cc1	-17	nt	10µM*	-4	7%	0%
Cc1ccc2nc(NC(=O)CCNS(=O)(=O)c3cccs3)sc2c1	79*	6%	89%	26*	-22%	-6%
CCOCCCNC(=O)c1cnc2sc(N3CCCCCC3)nn2c1=O	nt	nt	nt	nt	4%	nt
CC(=O)Nc1ccc(NC(=O)Nc2cccc(Cl)c2)cc1	50*	0%	60%	27*	-15%	6%
Cc1ccc(/C=N/NC(=O)Cn2nccc2C)o1	-3	-4%	0%	-3	10%	1%
CN(C(=O)CCc1nnc(-c2ccc(-c3ccccc3)cc2)o1)C1CCOCC1	30*	?	32%	13	-13%	15%
Cc1nn(-c2ccccc2)c(C)c1C(=O)OCC(=O)N1c2ccccc2NC(=O)C1(C)C	-5	nt	-88%	10	1%	-1%
CC(C)C(=O)N1CCN(CCN=Cc2c(O)n(C)c(=O)n(C)c2=O)CC1	43	?	13µM*	-4	-29%	9%
Cc1ccc(NC(=O)C2CCN(c3cnccn3)CC2)cc1C	-11	-13%	14%	-1	nt	-5%
CCc1noc(C)c1C(=O)Nc1nc(-c2ccccc2)c(C(C)=O)s1	nt	-29%	?	nt	3%	nt
O=C(Cn1ccc2ccccc2c1=O)NCCC(=O)Nc1ccc2c(c1)OCCO2	38	7%	nt	23*	-27%	10%

Bioassay records from PubChem.
